WRN helicase inh: inhibitors of human WRN helicase; WRN helicase unwinding, fluorescent forked duplex, kinetic; Potency, µM (top dose mostly 114 µM), hits mostly inhibitors; hit rate 0.46% among 360,000; AID 651768; further: nearly all actives have a fitted effect of over 55% in size
Target sequence (Q14191 whole entry, looked up): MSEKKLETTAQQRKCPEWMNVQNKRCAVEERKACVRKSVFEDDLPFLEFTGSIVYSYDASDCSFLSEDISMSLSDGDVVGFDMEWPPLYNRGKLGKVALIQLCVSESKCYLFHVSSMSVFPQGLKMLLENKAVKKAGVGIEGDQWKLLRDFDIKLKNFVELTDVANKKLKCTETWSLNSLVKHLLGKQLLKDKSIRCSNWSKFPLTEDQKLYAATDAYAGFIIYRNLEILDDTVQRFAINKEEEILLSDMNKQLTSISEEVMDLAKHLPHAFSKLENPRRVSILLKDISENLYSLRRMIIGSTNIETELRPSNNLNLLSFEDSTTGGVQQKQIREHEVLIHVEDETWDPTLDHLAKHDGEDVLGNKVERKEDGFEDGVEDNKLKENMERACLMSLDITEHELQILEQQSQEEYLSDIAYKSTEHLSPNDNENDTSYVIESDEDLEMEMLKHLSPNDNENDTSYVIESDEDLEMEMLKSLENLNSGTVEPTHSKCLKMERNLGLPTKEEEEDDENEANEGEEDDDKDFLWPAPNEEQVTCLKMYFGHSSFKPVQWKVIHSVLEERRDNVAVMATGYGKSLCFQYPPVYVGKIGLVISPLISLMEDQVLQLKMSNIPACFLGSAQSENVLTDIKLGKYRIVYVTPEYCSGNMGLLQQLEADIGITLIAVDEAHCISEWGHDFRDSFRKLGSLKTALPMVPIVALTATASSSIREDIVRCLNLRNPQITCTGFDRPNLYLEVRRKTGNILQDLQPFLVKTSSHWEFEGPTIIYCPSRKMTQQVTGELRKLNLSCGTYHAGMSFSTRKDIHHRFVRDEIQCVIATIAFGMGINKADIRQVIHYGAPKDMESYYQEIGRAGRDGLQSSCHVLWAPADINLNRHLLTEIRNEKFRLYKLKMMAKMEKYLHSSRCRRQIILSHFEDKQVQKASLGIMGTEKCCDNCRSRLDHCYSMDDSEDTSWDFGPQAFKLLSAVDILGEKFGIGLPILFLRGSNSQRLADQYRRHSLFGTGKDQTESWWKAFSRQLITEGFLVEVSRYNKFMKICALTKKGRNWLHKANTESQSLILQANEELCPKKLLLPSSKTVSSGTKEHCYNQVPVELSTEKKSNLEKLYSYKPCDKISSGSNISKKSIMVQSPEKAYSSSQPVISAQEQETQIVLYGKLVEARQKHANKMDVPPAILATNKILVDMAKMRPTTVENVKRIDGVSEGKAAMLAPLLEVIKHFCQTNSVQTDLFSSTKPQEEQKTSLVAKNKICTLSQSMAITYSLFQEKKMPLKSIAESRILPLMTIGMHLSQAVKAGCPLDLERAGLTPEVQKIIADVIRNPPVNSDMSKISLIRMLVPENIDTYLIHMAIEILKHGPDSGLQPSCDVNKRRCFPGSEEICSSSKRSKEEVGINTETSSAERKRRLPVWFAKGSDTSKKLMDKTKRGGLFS
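Kinetic red-fluorescence monitoring (525/598 nm) tracks WRN helicase activity after 100 nM fluorophore-quencher forked duplex and 2 mM ATP are added to 20 nM enzyme pretreated 15 min at room temperature with compound.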
POLB inh: blocks human DNA polymerase beta activity; Pol beta primer extension/strand displacement, fluorescence kinetic; hit rate 1.3% among 340,000; AID 485314; Potency, µM (top dose mostly 114 µM), usual class: inhibitors; P06746
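Curves were derived by four-parameter Hill fits of normalized qHTS data. The kinetic fluorescent primer-extension read was taken at 0 and 10 min after 50 nM substrate, following a 15 min room-temperature preincubation of 10 nM enzyme with compounds.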
Pol eta inh: inhibitors of human DNA polymerase eta. Q9Y253. recombinant Pol eta, fluorescent DNA replication assay. Potency, µM (doses to about 114 µM), actives largely listed as inhibitors. hit rate 1.2% among 390,000
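Pol eta at 10 nM preincubated with compounds 15 min at room temperature; reaction started with fluorescent substrate (50 nM final) and read kinetically at 0 and 10 min.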
FEN1 inh: human FEN1 inhibition; P39748; Potency, µM (series often up to 114 µM), hits mostly inhibitors; hit rate 0.35% among 390,000; Recombinant FEN1 flap cleavage, fluorescence, 15 min; further: nearly all actives have a fitted effect of over 65% in size
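Reaction started by adding substrate (50 nM final) to 10 nM enzyme after 15 min room-temperature compound preincubation. Reads at 0 and 15 min, with data normalized and fitted to a four-parameter Hill equation.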
Pol iota inh: DNA polymerase iota (human) inhibition; Q9UNA4; hit rate 1% among 390,000; Pol iota fluorescent replication assay, 10 min; Potency, µM (titrated, usually from 115 µM), actives largely listed as inhibitors
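Fluorescent replication assay read twice, at 0 min and 10 min after adding 50 nM (final) substrate. Enzyme (10 nM) and compounds were first incubated 15 min at room temperature; enzyme-free buffer wells were negative controls.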
Pol kappa inh: inhibitors of human DNA polymerase kappa | Q9UBT6 | purified Pol kappa, fluorescent DNA synthesis assay, 10 min | Potency, µM (top dose mostly 107 µM), usual class: inhibitors | hit rate 0.53% among 400,000 | AID 588579
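Here, compound and 10 nM enzyme are combined for 15 min at room temperature; adding 50 nM substrate (final) starts DNA synthesis, tracked by fluorescence at 0 and 10 min against buffer-only wells.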
A number is an active result; - = inactive; ? = inconclusive; . = no result given; ! = not active in a repeat; [ ] = remark or other dose. Hits are enriched below; roughly 2.4% of the tested compounds scored in any of these assays. The call rests on the fitted dose curve; in most records, active means well fitted curve in the direction sought with a large enough effect; inconclusive means small, poorly fitted or top-dose-only effect, or another doubt; inactive means no such curve, though single readings can be large; an effect the other way counts as inactive or inconclusive.

SMILES | WRN helicase inh | POLB inh | Pol eta inh | FEN1 inh | Pol iota inh | Pol kappa inh
CSc1nc(C)c2c(n1)N(c1ccc(O)cc1)CC2 | - | ? | 35µM | - | ? | -
O=C(c1ccc(COc2ccc(F)cc2)o1)n1cc(Br)cn1 | ? | 22.4µM | 79.4µM | - | ? | -
C=CCn1c(SCC(=O)Nc2nnc(C)s2)nnc1C1CC1 | - | 25.1µM | ? | - | ? | -
COc1ccc(CCn2c3c(c(=O)[nH]c2=S)CN(CC(C)C)CN3)cc1OC | . | . | . | - | ? | -
C#CCOCCOCCOCCNc1nc(N2CCN(C(=O)[C@H](Cc3cc4ccccc4[nH]3)n3cc([C@@H](N)C(C)CC)nn3)CC2)nc(N2CCN(C(=O)[C@H](Cc3cc4ccccc4[nH]3)n3cc([C@@H](N)Cc4ccc(O)cc4)nn3)CC2)n1 (some centres not stated) | . | - | . | . | . | .
CC(=O)Nc1cccc(/C(C)=N/Nc2ccc(S(=O)(=O)Nc3ccccc3C(=O)O)cc2[N+](=O)[O-])c1 | ? | . | 22.4µM | 79.4µM | ? | -
CCCC[C@]12Cc3cc(C#N)ccc3C(O1)c1c(c3cc(F)ccc3oc1=O)O2 | . | -[22.9 µM] | . | . | . | .
O=C(N/N=C/c1cc(Br)c(Br)o1)C(O)c1ccccc1 (configuration not stated) | ? | 22.4µM | 50.1µM | - | ? | -
O=C1c2c(O)cccc2Cc2cccc(O)c21 | - | . | - | - | - | 22µM!
COC(=O)N/N=C/c1cc(N=Nc2ccccc2)ccc1O | - | - | - | - | - | -
O=c1cc(-c2ccccc2O)oc2c(O)c(O)ccc12 | . | . | . | . | . | 0.89µM
O=C(Nc1ccc(F)cc1)C(=O)C1C(=O)Nc2ccccc21 (configuration not stated) | - | - | - | - | 89.1µM | -
Cc1nc2cnc(N(C)C)nc2n(CCC#N)c1=O | . | . | . | . | . | -
CC(=O)Nc1ccc2cc3ccc(NC(C)=O)cc3nc2c1 | - | - | ? | ? | ? | -
Cc1ccc(S(=O)(=O)N2CCN(C(=O)/C=C/c3ccco3)CC2)cc1 | - | 20µM | 79µM | - | - | -
COCCNC(=O)Cn1nc(C)c2c(C)n(-c3ccc(C)cc3)nc2c1=O | . | - | - | - | - | -
CC(C)(C)n1ncc2c(=O)n(Cc3cccc(F)c3)cnc21 | . | . | . | - | - | -
Cc1cc2c(C)nc(N/N=C/c3ccc(F)cc3)nc2o1 | - | ? | - | - | - | -
CC(=O)c1sc(C(=O)O)c(-c2ccco2)c1-c1ccco1 | - | 20µM | 22µM | ? | ? | 45µM
Clc1ccc(-c2nnc(-c3ccc(Br)cc3)c(N3CCSCC3)n2)cc1 | - | - | - | - | - | -
O=C1CC(=Nc2ccc([N+](=O)[O-])cc2)NN1c1c(Cl)cc(Cl)cc1Cl | - | . | 79µM | . | . | .
N=C1CCC(=N)c2c1c(O)c1ccccc1c2O | 32µM | 40µM | 13µM | 40µM | 22µM | 22µM
CC1(C)C2CC[C@]1(C)[C@@H](O)C2 | . | . | . | . | . | -[19.4 µM]
Cc1cc2c(c(=O)n1-c1ccccc1)C1O[C@](c3ccsc3)(Cc3cc(C#N)ccc31)O2 | . | 8.9µM | . | . | . | .
Cc1ccn2c(=O)nc(SCC(=O)NCc3ccco3)nc2c1 | ? | . | ? | - | ? | -
SMILES | WRN helicase inh | POLB inh | Pol eta inh | FEN1 inh | Pol iota inh | Pol kappa inh
COc1ccc(NC(=O)CCc2nnc3n(CC(C)C)c(=O)c4ccccc4n23)cc1 | . | - | - | - | - | -
Cc1ccc(C(=O)N[C@H](C(=O)OCc2cc(=O)n3c(n2)sc2ccccc23)C(C)C)cc1 | - | 14µM | ? | - | ? | ?
Cc1ccc(S(=O)(=O)N2CCCCC2)cc1NC(=O)Cn1ncc(Cl)c(Cl)c1=O | - | . | 56µM | - | ? | -
CC1=C(C(=O)O)N2C(=O)C(NC(=O)c3nn(C)cc3Cl)C2SC1 (configuration not stated) | - | - | - | - | - | -
N#C/C(=C/c1ccc(-c2cc(C(=O)O)cc(C(=O)O)c2)o1)c1nc2ccccc2s1 | . | 20µM | . | . | . | .
COC(=O)c1ccc(/C=C2\CCn3c2nc2cc(C(=O)O)ccc2c3=O)cc1 | - | - | - | - | ? | -

Source: PubChem
